Compound activity as filed in PubChem.
Most compounds without a hit are left out; they make up all but 1.6% or so of the library.
KCNQ2 block: rat KCNQ2 potassium channel inhibitors, primary screen, cell-based, CHO-K1, FluxOR thallium flux, B-score | actives 1.1% (n = 310,000) | AID 2156, 2009 | Potassium voltage-gated channel subfamily KQT member 2 (Rattus norvegicus), O88943 | B-score at 10 µM | 20 min; active compounds read low;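 active means fluorescence ratio B-score at most minus 3 library SDs, with starting brightness B-score within 2 library SDs, cut at about -5.5 in these data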
KCNQ2 enhance: potentiators of rat KCNQ2 potassium channel. Potassium voltage-gated channel subfamily KQT member 2 (Rattus norvegicus), O88943. CHO-K1 KCNQ2, FluxOR thallium flux fluorescence; active compounds read high. B-score at 10 µM. actives 0.54% (n = 310,000);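 active means fluorescence ratio B-score at least 3 SD of library B-scores, with initial fluorescence B-score within 3 of them, cut at about 5.3 in these data; same plate scores as AID 2156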;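 further: B-score of peak minus minimum over baseline fluorescence ratio after K+ and Tl+ stimulus; positive B-score means potentiation of KCNQ2 with more thallium influx and brighter signal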
* hit, by the source's call; i = inactive; · = no result shown.

SMILES	KCNQ2 block	KCNQ2 enhance
O=C(O)CCCC(=O)N1CC(=O)Nc2ccccc21	i	1.68
Cc1ccc(CNC(=O)C2CCC(=O)N(CCCN3CCOCC3)C2)cc1 (stereo not drawn)	i	0.45
CN(C)C(=O)c1nc2ccc(Cl)cn2c1CN1CCCC(OCc2cccnc2)C1 (stereo not drawn)	i	0.56
CCOc1cc(CNCc2ccccn2)cc(Cl)c1OCC	i	·
CNCc1cc(Br)c(OCC(=O)Nc2ccccc2OC)c(OC)c1	i	0.95
COc1ccccc1N1CCN(C(=O)C(C)N(c2ccc(C)cc2)S(C)(=O)=O)CC1 (stereo not drawn)	i	·
COc1ccc(OCC(=O)Nc2ccc3nc(C)sc3c2)cc1	-9.62*	-9.62
Cc1ccc(S(=O)(=O)NCC(=O)N/N=C/c2ccccc2O)cc1	i	·
O=C(Nc1nccs1)c1ccc2ccccc2c1	i	1.31
CC(C)OCCCNC(=O)c1cc(S(=O)(=O)N2CCc3ccccc32)cn1C	i	·
COc1ccc(NC2CCCN(C(=O)Cn3ccc(C)n3)C2)cc1OC (stereo not drawn)	i	·
O=c1[nH]c(-c2ccccc2)cs1	i	0.01
CCc1ccc(NC(=O)C(=O)NCC2CCCN2S(=O)(=O)c2ccccc2)cc1 (stereo not drawn)	i	2
COc1ccccc1OCC(=O)N/N=C/c1c(O)ccc2ccccc12	-6.05*	-6.05
COc1cccc(CN(C)C(=O)c2cc(-c3ccc(OC)c(OC)c3)nc3ccccc23)c1	-6.04*	-6.04
C(=C1/CCCC2=C1Nc1ncnn1C2c1ccccc1)/c1ccccc1 (stereo not drawn)	-6.52*	-6.52
O=C(NN=C(Cc1ccccc1)Cc1ccccc1)c1ccc(F)cc1	-5.62*	-5.62
CCOC(=O)C1=C(CCc2ccccc2)NC(=O)NC1c1ccc(C#N)cc1 (stereo not drawn)	i	·
CC1(C)Cc2ccccc2-c2nc(-c3ccccc3)oc(=O)c21	-7.87*	-7.87
CC(Sc1nnc2ccccn12)C(=O)NCc1ccc2c(c1)OCO2 (stereo not drawn)	i	·
O=C(CS(=O)CC(=O)Nc1cccnc1)Nc1ccc(F)cc1 (stereo not drawn)	i	0.37
Cc1cccc(C)c1N1CCN(c2nc(N(C)C)oc(=O)c2C#N)CC1	i	·
Cc1ccc(C2(CCNC(C)c3cccs3)CCOC(C(C)C)C2)cc1 (stereo not drawn)	i	·
Cc1ccc(C(=O)Nn2c(N)c(S(=O)(=O)c3ccc(C)cc3)c3nc4ccccc4nc32)cc1	i	0.47
COc1ccc([N+](=O)[O-])cc1/C=N/NC(=O)CNC(=O)C(c1ccccc1)c1ccccc1	-6.06*	-6.06
SMILES	KCNQ2 block	KCNQ2 enhance
CC(=O)c1cccc(Nc2c3c(nc4ccccc24)CCC3)c1	i	·
c1ccc(-c2ccc3c(c2)c2c4n3CCN=C4CCC2)cc1	-7.54*	-7.54
O=C(Cc1cccc(C(F)(F)F)c1)NCc1ccc(Cl)cc1Cl	i	0.81
Cc1ccc(NC(=O)c2cccs2)cc1	i	0.09
Cc1csc(SCCn2c(N3CCN(c4ccccc4)CC3)nc3c2c(=O)[nH]c(=O)n3C)n1	i	·
O=C1CCC(C(=O)NCc2ccccc2)N1 (stereo not drawn)	i	1.17
O=C(NCC1(c2ccccc2)CCCC1)C1(c2ccccc2)CCCC1	-7.04*	-7.04
COC(=O)c1cn(NC(=O)Cc2ccc(OC)c(OC)c2)c(=O)c2ccccc12	i	·
O=S(=O)(c1ccc(NC(=S)N/N=C/c2ccc(O)c(O)c2)cc1)N1CCOCC1	i	·
COc1ccccc1-n1c(=S)sc2c(=O)n(Cc3ccco3)c(SC)nc21	-6.92*	-6.92
O=c1ccc(N=Nc2ccccc2)ccc1O	i	19.2*
CC1CCN(c2nnc(-c3ccccc3)c3ccccc23)CC1	-5.8*	-5.8
COc1ccc(CCNC/C=C/c2ccccc2)cc1	i	0.37
O=C(O)C1=C[C@@H](C2CCCCC2)C[C@@H](OCc2ccc(CO)cc2)O1	i	0.25
CCc1c(C(=O)NNC(=S)NCCc2ccccc2)csc1C	i	1.15
CC(C)(C)c1csc(NC(=O)c2ccc(Cl)s2)n1	i	0.69
O=C(O)Cc1ccc(NC(=S)Nc2ccc(Br)cc2Cl)cc1	i	·
CCOC(=O)c1c(C)n(-c2ccc(C)cc2)c2ccc(OCC(O)CNCC3CCCO3)cc12 (stereo not drawn)	-6.29*	-6.29
COc1ccc(/C=C2\C(=O)N(Cc3ccc(F)cc3)CC(=O)N2Cc2ccccc2)cc1	-6.09*	-6.09
C/C(=N/NC(=O)C(O)(c1ccccc1)c1ccccc1)c1ccc([N+](=O)[O-])o1	i	·
Cc1ccccc1C(=O)O/N=C(\N)c1ccccc1	i	·
C[C@@H]1NC(=O)[C@H](CCC(=O)O)NC(=O)c2cc([N+](=O)[O-])cc(F)c2NCCC[C@@H](C(N)=O)NC1=O	i	0.2
Cc1cc2ncn(-c3ncnc4sc5c(c34)CCC(C)C5)c2cc1C (stereo not drawn)	-5.88*	-5.88
COc1ccc(NC(=O)CC23CC4CC(CC(C4)C2)C3)cn1	i	18.3*
Cc1nn(-c2ccc(Cl)nn2)c(=O)c2ccccc12	i	0.01
SMILES	KCNQ2 block	KCNQ2 enhance
CC(=O)Nc1ccc2c3c(cccc13)CC2	i	1.37
COc1ccc(NC(=O)CSCC(=O)Oc2c(OC)cccc2OC)cc1	i	·
COCCN(C(=O)COC(=O)CCSc1ccc(F)cc1)c1c(N)n(Cc2ccccc2)c(=O)[nH]c1=O	i	0.59
CCOc1ccccc1NC(=O)c1cccc2c1C(=O)N(C1CCCCC1)C2	-6.33*	-6.33
CCOC(=O)Cc1csc(NC(=S)NC(=O)c2ccccc2Br)n1	i	9.64*
COc1cc2c(cc1OC)CN(C(=O)CN1CCN(S(=O)(=O)c3ccccc3)CC1)CC2	i	0.05
COc1cc(C(=O)OCC(=O)c2c[nH]c3ccccc23)ccc1OCC(=O)N1CCOCC1	i	·
Cc1oc(-c2ccccc2F)nc1CN1CCC(C(=O)NC2CCCc3ccccc32)CC1 (stereo not drawn)	-7.33*	-7.33
O=C(NCCCNC(=O)c1ccco1)c1ccc(Cl)cc1	i	·
CCN1CCN(c2nc(C)c3c(n2)CC(C)CC3=O)CC1 (stereo not drawn)	i	0.57
O=C(CC1C(=O)N(c2ccccc2)C(=S)N1c1ccccc1)c1ccccc1 (stereo not drawn)	i	·
Oc1ccccc1CNc1ccc(Br)cn1	i	·
Cc1sc(NC(=O)C2CSC3(C)CCC(=O)N23)nc1-c1ccccc1 (stereo not drawn)	-6.86*	-6.86
COc1ccc(OC)c(NC(=S)N2CCC(C(O)(c3ccccc3)c3ccccc3)CC2)c1	i	5.89*
CCOc1ccc(NC(=O)C2CCCN2S(=O)(=O)c2ccc3c(c2)C(C)(C)C(=O)N3C)cc1 (stereo not drawn)	i	2.24
CCn1cc(CCCC(=O)NCc2ccccc2OC)c2ccccc21	i	·
COc1ccc(CC(=O)Nc2ccc3c(c2)CCC3)cc1	i	1.73
N/C(=N\OC(=O)COc1ccc(Br)cc1)c1ccncc1	i	0.68
